Among all 360,000 compounds or so, about 17,000 (4.7%) were called active. Roughly 5% stayed inconclusive and do not appear here. The sample as a whole holds a higher share of actives than the screen did. A number with no mark means an inactive call. Cut-off read from the data, not from the text of the source: active = activity change below about -50%; inconclusive = mostly about -30% to -49%; inactive = weaker than that.
Assay: qHTS for Inhibitors of Inflammasome Signaling: IL-1-beta AlphaLISA Primary Screen
Conditions: THP-1 LPS/ATP IL-1B secretion, 16 h; at 57.5 µM, active compounds read low
Method in brief: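 Secreted IL-1B measured by AlphaLISA bead assay after 16 h compound exposure of THP-1 cells; compounds (final up to 57.5 uM) added 1 h before LPS (250 ng/mL) and ATP (1.25 mM) stimulation; lower signal means less secretion.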
% is set by controls: 0 for no effect and ±100 for the full control effect.

Going from `O=C(NCCS(=O)(=O)N1CCN(c2ccccc2)CC1)c1cc(=O)c2ccccc2o1` to `Cc1ccc(C)c(OCCC(=O)OCC(=O)N2CCN(c3ccccc3)CC2)c1`, the activity change falls from -1.79% to -2.33%.

Compared with `CC(=O)Oc1ccc(OC(C)=O)c2c1C1C=CC2CC1`, `COc1ccccc1OCCC(=O)OCC(=O)NCc1ccccc1` is higher in activity change: -13.5% for the first, 18% for the second.

Compared with `Clc1ccc(-n2nnnc2-c2cnc(-c3ccccn3)nc2-c2cccs2)cc1`, `c1ccc(-n2nnnc2-c2cccnc2)cc1` is higher in activity change: -21.9% for the first, -6.19% for the second.

Going from `O=C(OCC(=O)c1c[nH]c2ccccc12)c1cccc(O)c1` to `Cn1nc(C(=O)OCC(=O)N(Cc2ccccc2)C(C)(C)C)c2ccccc2c1=O`, the activity change rises from -4.98% to 10.9%.

First: O=C(CNC(=O)c1ccc(-c2ccccc2)cc1)OCc1ccc(Cl)cc1
Second: Nc1[nH]c(C(=O)c2ccccc2)c(-c2ccncc2)c1C(=O)NCc1cccc2ccccc12
The activity change of the first is higher: 18.8% for the first, 7.69% for the second.

First: CCN(CC)CCNC(=O)C1c2ccccc2C(=O)N(C)C1c1cn(C)c2ccccc12 (stereo not given)
Second: CSc1nnc2c(n1)OC(c1cn(C)c3ccccc13)N(C(C)=O)c1ccccc1-2 (stereo not given)
The activity change of the first is higher: 6.05% for the first, 0.333% for the second.

First: CCCc1ccc(C(O)c2ncc(-c3cccc(OC)c3)[nH]2)cc1 (stereo not given)
Second: O=C(CSc1nc2cccc(F)c2c(=O)n1-c1ccccc1)Nc1ccc2c(c1)CCC2
The activity change of the first is higher: 26% for the first, 0% for the second.

Going from `COC(=O)c1ccccc1Oc1c(F)c(F)nc(N2CCOCC2)c1F` to `C=CCn1c(Cn2nnc3ccccc32)nnc1SCC(=O)N/N=C/c1cc(Br)cc(OC)c1O`, the activity change falls from 5.09% to 1%.

Compared with `Cc1noc(C)c1S(=O)(=O)N(C)C[C@H]1OCCCC[C@@H](C)Oc2ccc(NC(=O)CCCN(C)C)cc2C(=O)N([C@H](C)CO)C[C@@H]1C`, `COC(=O)c1ccc(NC(=O)C23CC4CC(C2)CC(n2cnc(Cl)n2)(C4)C3)cc1` is higher in activity change: 19.6% for the first, 54.6% for the second.

Compared with `O=[N+]([O-])c1ccc(CN2CC(N3CC=CC3)CS2(=O)=O)cc1` (stereo not given), `Oc1c(Cl)cc(Cl)cc1/C=N/c1ncn[nH]1` is higher in activity change: -24.5% for the first, -20.2% for the second.

For `FC(F)(F)c1nc(-c2ccccc2)ncc1-c1nnnn1-c1ccccc1`, the activity change was -66.2% (active).
In the case of `O=C(OCc1ccc(-c2ccccc2)cc1)c1cccc(O)c1`, the activity change was -71.1% (active).
In the case of `Cn1cc(C2OC(=O)c3ccccc32)c2ccccc21` (stereo not given), the activity change was -66% (active).
With `Cc1ccc(C)c(OCCC(=O)OCC(=O)NC(=O)NCc2ccccc2)c1` the activity change was -87.8% (active).
In the case of `COc1cc(Br)cc(/C=N/c2ncn[nH]2)c1O`, the activity change was -55.5% (active).

Source: PubChem BioAssay AID743279 (National Center for Advancing Translational Sciences (NCATS), 2014)
